PubChem BioAssay (NCI)
Compounds without any hit were thinned out: in the full panel of roughly 83,000, 20% have a hit.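 Plates (96-well) were seeded with cells, treated with compound at one concentration, and incubated for 48 hours before percent growth was determined.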 A number with no mark means an inactive call. Calls of active or inactive are those of the source.

Each molecule was assayed on LOX IMVI melanoma (assay: NCI-60 one-dose screen, 48 h (100 = growth as untreated, 0 = no growth, -100 = all killed)). Details: 10 µM.
Protocol: Growth inhibition of the LOX IMVI human tumor cell line is measured as a screen for anti-cancer activity. Cells are grown in 96 well plates and exposed to the test compound for 48 hours. Compounds are tested at a single concentration, which is 10^-5 M for most compounds. The reported endpoint is percent growth (GI% or GIPRCNT), where numbers from 0 - 100% represent growth inhibition, and numbers from -100% - 0 represent cell death. For example, a value of 40 represents 60% growth inhibition. A value of 0 means no net growth occurred over the course of the experiment. A value of -40 indicates 40% of cells at the beginning of the experiment died by the end of the experiment. A value of -100 means all cells are dead at the end of the experiment.
NCI-60 Human Tumor Cell Lines Screen was performed using the standard one-dose NCI protocol, which is described in more detail at https://dtp.cancer.gov/discovery_development/nci-60/default.htm.
Compounds with GIPRCNT values below 10 were considered active. Activity score was based on GIPRCNT using the following formula: […]
Score is 0 for GIPRCNT values of 100 or above, 50 for GIPRCNT values of 0, and 100 for GIPRCNT values of -100.

| Structure (SMILES) | growth |
| --- | --- |
| COC1OC2COC(c3ccccc3)OC2C(=O)C1NC(=O)c1ccccc1 (stereo not given) | 90.1% |
| Cc1cc(C)c2nc(C)c(C)[n+]([O-])c2c1 | 95.4% |
| CC(C)C(C)C(N)C(=O)O (stereo not given) | 96% |
| Cc1ccccc1C1=N[C@@H](Cc2ccccc2)C(=O)c2c(nc3ccccn23)N1 | 91.7% |
| COc1cc(CSc2nc3ccc(Cl)cc3c(=O)n2Cc2ccccc2)cc(OC)c1OC | 39.3% |
| COc1ccc(C2C=C(c3ccc(OC)c(OC)c3)N=C3SC=CN32)c(Br)c1 (stereo not given) | 23.3% |
| CN(C)c1ccc2c(c1)OC(N)=C(C#N)C2c1ccc2c(c1)CCO2 (stereo not given) | 29% |
| C/C(=N\NC(=O)c1sc(=S)n(C)c1N)c1cc2ccccc2o1 | 25.6% |
| COc1cc(/C=C/C(=O)c2cc(-c3ccc(C(F)(F)F)cc3)ccc2O)cc(OC)c1OC | 19.2% |
| Cc1nc(Nc2nc3ccccc3o2)nc(-c2cccc([N+](=O)[O-])c2)c1C(=O)Nc1ccc(F)c(Cl)c1 | 0.0269% (active) |
| COc1cc2ccnc(C=O)c2cc1OC | 41.8% |
| COc1cc(C2CC(=O)Nc3c2c(C)nn3-c2nc3ccccc3[nH]2)cc(OC)c1O (stereo not given) | 55.1% |
| FC(F)(F)c1ccc(-c2cnc(Br)nc2NC2CCCCCC2)cc1 | 40.1% |
| Oc1ccc(/C=N\Nc2ccccn2)c(O)c1 | -6.3% (active) |
| Oc1ccc(Cn2cc3c(c2-c2ccccc2)CCc2cnoc2-3)cc1 | 88.7% |
| COc1ccc(-n2nnc3c(sc4ccccc43)c2=O)cc1 | 74.4% |
| COc1ccc(-c2nnc(SCC(=O)c3ccccc3)o2)cc1 | 92.8% |
| O=c1[nH]c(=O)n(C2C[C@@H](O)[C@@H](CO)O2)cc1F (stereo not given in full) | 14.1% |
| CCOC(=O)c1cc2c(n1Cc1ccccc1)-c1oncc1CC2 | 80.9% |
| O/N=C1\CCC2CCCCC2C1 (stereo not given) | 98.2% |

| Structure (SMILES) | growth |
| --- | --- |
| COc1cc(Cn2c(-c3ccccc3)c(Cl)c3c2-c2oncc2CC3)cc(OC)c1 | 73.8% |
| CCSc1nc2c([nH]1)c(=O)n(C)c(=S)n2C | 96.9% |
| CC(=O)N(O)c1ccc(/C=C/c2ccccc2)cc1 | 25.9% |
| COc1cccc2c1C(=O)c1c(O)c3c(c(O)c1C2=O)C[C@@](O)(C(=O)COC(=O)c1cccnc1)C[C@@H]3OC1CC(N)C(O)C(C)O1 (stereo not given in full) | 0.723% (active) |
| CCc1c(C)[nH]c(=O)c(C(N)=O)c1C#N | 109% |
| O=C(O)c1cc(C(F)(F)F)cc(C(F)(F)F)c1 | 99.7% |
| CCOC(=O)c1c(O)c2cc(-c3ccccc3)nc(OCC)c2c(=O)n1C | 98.7% |
| CNC(=O)c1cc(Oc2ccc(NC(=O)Nc3ccc(Cl)c(OC4CCCCC4)c3)c(F)c2)ccn1 | 42.3% |
| CCC(CCNc1cc(OC)cc2cccnc12)CN1C(=O)c2ccccc2C1=O (stereo not given) | 90.6% |
| COc1ccc(C2C=C(c3ccc(Cl)cc3)N=C3SC=CN32)c(Br)c1 (stereo not given) | 71.2% |
| O=S(=O)(NCl)c1ccccc1 | 97.1% |
| CCOC(=O)Cn1nnc(-c2ccc(OCc3ccccc3F)cc2)n1 | 85.2% |
| NC(=O)c1ccc(Br)o1 | 98.1% |
| Cc1cc(/C=C2\SC(=Nc3ccccc3)N(C3CCCC3)C2=O)c(C)n1-c1ccc(Cl)cc1 | -72.7% (active) |
| COc1ccc(C2C=C(c3ccc(Cl)c(Cl)c3)N=C3SC(C)=CN32)cc1 (stereo not given) | 83.4% |
| COC(=O)c1c(C)nc(Nc2nc3ccccc3s2)nc1-c1ccc(Cl)cc1Cl | 101% |
| Cc1nn2c(/C=C3/C(=O)Nc4ccc(Cl)cc43)c(-c3ccccc3)nc2s1 | 45.3% |
| OC(CNC1CCCC1)Cn1c2ccccc2c2ccccc21 (stereo not given) | -75.9% (active) |
| C[C@@H]1N=C(c2ccc(Br)cc2)Nc2nc3ccccn3c2C1=O | 52.4% |
| Cc1cc(Cl)ccc1Nc1nc(C(F)(F)F)ccc1C(=O)N/N=C/c1ccccc1Cl | 20.1% |
